Screening data as filed in PubChem BioAssay.
Shown is part of a subset that was picked to be rich in hits.
ST2 inh: blocks human ST2 binding to IL-33; AID 1259354; 2.3% of 78,000 active; AlphaLISA ST2-Fc/biotin-IL-33 interaction, 1 h; inhibition, % for hits at 17 µM; in the data active = inhibition above about 30%
Target sequence (Q01638 whole entry, looked up): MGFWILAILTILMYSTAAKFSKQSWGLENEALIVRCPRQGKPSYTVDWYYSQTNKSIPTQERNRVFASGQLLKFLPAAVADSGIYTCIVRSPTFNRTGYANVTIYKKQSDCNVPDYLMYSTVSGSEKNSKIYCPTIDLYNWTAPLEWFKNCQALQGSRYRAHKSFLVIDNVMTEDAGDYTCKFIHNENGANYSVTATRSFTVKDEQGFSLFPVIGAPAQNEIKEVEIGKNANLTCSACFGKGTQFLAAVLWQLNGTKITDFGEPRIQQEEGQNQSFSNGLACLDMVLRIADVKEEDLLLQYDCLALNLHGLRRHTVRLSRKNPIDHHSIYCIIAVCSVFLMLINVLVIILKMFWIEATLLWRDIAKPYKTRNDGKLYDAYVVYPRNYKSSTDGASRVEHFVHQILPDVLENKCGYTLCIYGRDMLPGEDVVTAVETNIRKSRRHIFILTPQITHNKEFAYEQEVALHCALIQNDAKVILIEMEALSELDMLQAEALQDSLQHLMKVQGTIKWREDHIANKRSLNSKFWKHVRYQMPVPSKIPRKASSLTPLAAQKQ
* = called active by the depositor; i = inactive; ! = not confirmed by another sample.

SMILES	ST2 inh
CCCCNc1nc2c(c(=O)n(Cc3cccc(Br)c3)c(=O)n2C)n1C	32.0%*
CCc1ccccc1NS(=O)(=O)c1cccc2cccnc12	i
CC(=O)N1N=C(c2ccc(F)cc2)Cn2c1nc1c2c(=O)n(C)c(=O)n1C	55.0%*
COc1cccc(NS(=O)(=O)c2ccc3[nH]c(=O)sc3c2)c1	i
Cc1cccc(NC(=O)c2ccc(=O)n(Cc3ccc(F)cc3)c2)c1C	i
COc1ccc2nc3oc(C(=O)N4CCN(C)CC4)cc3cc2c1	i
O=C1NCCN(Cc2cccc3ccccc23)C1CC(=O)N1CCCCCCC1 (stereo not given)	i
Cc1ccc(O)c(C=Nc2ccc(Br)c3cccnc23)c1	97.0%*
Cc1ccc(NC(=O)C(=O)Cc2ccc([N+](=O)[O-])cc2)c(C)c1	i
O=C(c1ccccc1)c1ccc(/C=C/c2ccccn2)cc1	55.0%*
COc1cc(Br)c(CN2CCN(C=O)CC2)cc1OC	i
Clc1ccc(-c2nc3ccccc3c3nncn23)c(Cl)c1	i
Cc1ccc2oc(-c3ccc(F)cc3)nc2c1	i
O=c1/c(=C\c2cccc([N+](=O)[O-])c2)sc2nc3ccccc3n12	i
COc1ccc(/C=C2\C(=O)N(c3cccc(Cl)c3)N=C2C)cc1Br	i
Cc1ccc(CN2CCC(CN(C)Cc3sc(N4CCCC4)nc3Cl)CC2)o1	i
CCOC(=O)CCNC(=O)N1CCCC(Nc2ccc3c(c2)OCO3)C1 (stereo not given)	i
CCCCN(Cc1sccc1C)C(=O)C1CCC(O)CC1 (stereo not given)	i
Cc1ccccc1-c1ccccc1C(=O)N1CCOC(C(F)(F)F)C1 (stereo not given)	i
CC(Oc1ccc(Cl)cc1Cl)C(=O)Nc1cccc([N+](=O)[O-])c1 (stereo not given)	30.0%*
C=C1N(c2ccc(Cl)cc2)C(=O)OC12CCCCC2	i
CS(=O)(=O)c1ccc(CN2CC[C@H](c3nnc(Cc4c[nH]c5ccccc45)o3)C2)cc1	i
O=C1C2C3CCC(C3)C2C(=O)N1c1nccs1 (stereo not given)	i
COc1ccc2c(=O)c(-c3csc(C)n3)c(C(F)(F)F)oc2c1	i
Cn1c2nc3ccc(Br)cc3c-2nc2ccccc21	37.0%*
SMILES	ST2 inh
CC(=O)Nc1ccccc1/C=C/c1ccc2c(C)ccc(O)c2n1	i
O=C1S/C(=C\c2ccc(Cl)cc2Cl)C(=O)N1CN1CCOCC1	i
Cc1cc(C)n(CCNC(=O)CCNC(=O)c2ccccc2F)c(=O)n1	i
CCCOc1ccc(C(N)CC(=O)O)cc1 (stereo not given)	i
Cc1nn(-c2ccccc2)c(Cl)c1C(=O)Nc1cccc(Cl)c1	i
Cc1cccc(NS(=O)(=O)c2ccc3[nH]c(=O)[nH]c3c2)c1	i
C=CCN(CC=C)C(=O)CN1CCCC(C(N)=O)C1 (stereo not given)	i
OCCn1c(-c2ccc(Cl)c(Cl)c2)csc1=Nc1ccccc1	48.0%*
O=C(Cn1cnc2c(cnn2-c2ccc(Cl)cc2)c1=O)c1ccccc1	i
O=C(NC[C@H]1O[C@@H](CO)[C@@H](O)[C@H]1N1CCN(c2cccc(C(F)(F)F)c2)CC1)c1cccs1	i
O=C(C1CC1)N1CCc2cc(S(=O)(=O)NCc3ccc4c(c3)OCO4)ccc21	36.0%*
Cc1ccsc1[C@@H]1CCN(Cc2ccnn2-c2ccccc2)C[C@H]1O	i
COc1ccc2c(=O)c(-c3ccc4c(c3)OCCCO4)coc2c1	i
COC(N=Cc1c(C)[nH]n(-c2ccccc2)c1=O)(OC)OC	i
O=C1CSC(c2cccc(Br)c2)N1c1ccccc1 (stereo not given)	i
Cc1cc(C)n(C)c(=O)c1C(=O)N1CCOC(C(F)(F)F)C1 (stereo not given)	i
O=C1OC(c2ccc(Oc3ccccc3)cc2)=C/C1=C\c1ccco1	54.0%*
COc1c(C)cnc(CN(C)C(=O)c2ccc(-n3cnnc3)cc2)c1C	i
CN(Cc1ccccc1)CC1CCCN(CCc2ccc(F)cc2)C1 (stereo not given)	i
COc1cc(C=C2C(=O)OC(C)(c3ccccc3)OC2=O)ccc1OCc1cccc(C(=O)O)c1 (stereo not given)	i
O=c1[nH]c2ccc(S(=O)(=O)N3CCCC3)cc2s1	i
CN(C)c1ccc(NC(=O)Nc2ccc3nc(-c4ccccn4)c(-c4ccccn4)nc3c2)cc1	i
COc1ccc(NC2CCCN(C(=O)Cc3sc(C)nc3C)C2)cc1OC (stereo not given)	i
CC(Oc1ccccc1)C(=O)N1CCN=C1SCc1ccc(Br)cc1 (stereo not given)	i
CCSc1nc(CC(=O)NCc2cc(CC)no2)cs1	i
SMILES	ST2 inh
O=[N+]([O-])c1cccc(/C=C/c2ccccn2)c1	37.0%*
CCOc1ccc(C2C3=C(CCCC3=O)NC3=C2C(=O)c2ccccc23)cc1 (stereo not given)	36.0%*
Cc1ccc(-n2c(SCC(=O)Nc3cc(C)cc(C)c3)nc3c(c2=O)SCC3)cc1	i
CCOC(=O)C1(CCCc2ccccc2)CCCN(C(=O)c2cccnc2C)C1 (stereo not given)	i
COc1ccc2c(=O)c(Oc3ccccc3)c(C)oc2c1OC	30.0%*
CCOc1ccc(NC(=O)c2ccccc2Cl)cc1	i
C(=C\c1ccccn1)/c1cccc(-n2cnnc2)c1	i
Cn1c(=O)n(C)c2cc(N=Cc3cccc([N+](=O)[O-])c3)ccc21	i
CC(C(=O)NC1CCCC1)N(c1ccccc1)S(C)(=O)=O (stereo not given)	i
COc1ccccc1-c1cc2n(C)c(C)c(CCC(=O)Nc3ccc(F)cc3)c(=O)n2n1	i
COC(=O)c1sc2ccccc2c1NC(=O)c1ccccc1F	i
COc1ccc(C(=O)N2CCN(S(C)(=O)=O)C[C@@H]2C(=O)N[C@H]2CCCNC2=O)cc1	i
C[C@@]12CC[C@@H](C[C@@H]1N)C2	41.0%*
Cc1cc(Nc2ncnc3ccccc23)ccc1Br	i
CN1CCCN(Cc2cccc(Cl)c2)CC1	i
O=C(c1ccc(-c2cccc3c2OCC3)nc1)N1CCCN(c2ncccn2)CC1	i
CCOc1cccc2cc(C(N)=O)c(=Nc3ccc(-c4ccccc4)cc3)oc12	i
O=[N+]([O-])c1cccc2ccc(Nc3ccccn3)nc12	31.0%*
O=C(Nc1ccccc1F)c1ccc2nc(-c3ccco3)c(-c3ccco3)nc2c1	i
CCOc1ccc(Nc2nc(C)c([N+](=O)[O-])c(Nc3ccccc3)n2)cc1	i
CCC(C)OC(=O)C1=C(C)NC2=C(C(=O)C(C(=O)OC)C(C)C2)C1c1ccc2c(c1)OCO2 (stereo not given)	i
Cc1nc(N2CCC(NCC3OCCc4ccccc43)CC2)nc2cc(S(C)(=O)=O)ccc12 (stereo not given)	i
O=C(NC1CC(=O)N(c2ccccc2)C1)c1ccccc1Br (stereo not given)	i
COCCNC(=O)c1cc2cc3ccc(C)cc3nc2s1	i
O=C(NCCCN1CCCCCC1)c1cc2cc3ccc(Cl)cc3nc2o1	44.0%*!
SMILES	ST2 inh
COc1ccc2c(c1)CCC1C2CC[C@@]2(C)C1CC[C@@H]2NCCCCCCN1C(=O)C=CC1=O (stereo not given in full)	46.0%*
Cc1cc(COc2ccccc2)oc1C(=O)N1CCCC(O)(CO)CC1 (stereo not given)	i
CC(=O)c1ccc2sc3ccccc3c2c1	i
Cc1nccn1-c1ccc(NC(=O)C2CCCN2C(=O)C2CCCCC2)cc1 (stereo not given)	i
COc1ccc(CC(=O)N2CCC3(CC2)CC3C(=O)NCCCc2ccccc2)cc1OC (stereo not given)	i
COc1ccc(CNC(=O)c2cc3cc4ccc(OC)cc4nc3s2)c(OC)c1	i
